Measured values published in PubChem BioAssay AID1159580 (chemical genetic matrix, 2015).
Values joined by “and” are separate entries in the source; they are usually repeats but may differ in a detail not shown here. Equal values may be shown once. About 2,000 (36%) of roughly 5,500 compounds were called active. Not shown: some 18% with an inconclusive outcome. Cut-off read from the data, not from the text of the source: active = normalized growth mostly below about 0.91 (no sharp cut-off); inconclusive = no clear call, values can overlap the other calls; inactive = mostly above about 0.92. Some of the results follow.

Experiment: chemical genetic growth profiling, strain panel (AID 1159580);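 note: tested at 20 µM; growth read once vehicle control cultures reached saturation at 30 °C; 1 = growth at the plate median or of vehicle wells; lower values mean less growth of the strain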
Conditions: S. cerevisiae deletion strains, growth OD

Measured: normalized growth

COc1cc(O)c(C)c(O)c1
active: locus YKL009W, strain mrt4, stronger effect = lower value 1.16 [resistant]
inactive: locus YAL013W, strain DEP1, stronger effect = lower value 0.999 | locus YAL021C, strain ccr4, stronger effect = lower value 1.03 | locus YAL026C, strain drs2, stronger effect = lower value 1.02 | locus YAL030W, strain snc1, stronger effect = lower value 1.02 | locus YBL061C, strain skt5, stronger effect = lower value 1.01 | locus YBR009C, strain hhf1, stronger effect = lower value 1.02 | locus YBR021W, strain FUR4, stronger effect = lower value 0.995 | locus YBR023C, strain chs3, stronger effect = lower value 1.02 | locus YBR171W, strain sec66, stronger effect = lower value 1.03 | locus YBR229C, strain ROT2, stronger effect = lower value 0.998 | locus YBR231C, strain swc5, stronger effect = lower value 1.01 | locus YBR279W, strain paf1, stronger effect = lower value 1.01 | locus YCL011C, strain gbp2, stronger effect = lower value 1 | locus YCL016C, strain dcc1, stronger effect = lower value 1 | locus YCL029C, strain bik1, stronger effect = lower value 1.04 | locus YCL061C, strain MRC1, stronger effect = lower value 1.01 | locus YCL069W, strain vba3, stronger effect = lower value 1.01 | locus YCR088W, strain abp1, stronger effect = lower value 1.01 | locus YDL005C, strain med2, stronger effect = lower value 1.01 | locus YDL035C, strain GPR1, stronger effect = lower value 1.01 | locus YDL040C, strain nat1, stronger effect = lower value 1.01 | locus YDL074C, strain BRE1, stronger effect = lower value 1.02 | locus YDL101C, strain DUN1, stronger effect = lower value 1.01 | locus YDL134C, strain PPH21, stronger effect = lower value 1 | locus YDL185W, strain tfp1, stronger effect = lower value 1.02 | locus YDL192W, strain arf1, stronger effect = lower value 1 | locus YDR001C, strain nth1, stronger effect = lower value 1.01 | locus YDR069C, strain doa4, stronger effect = lower value 1.01 | locus YDR101C, strain arx1, stronger effect = lower value 1 | locus YDR137W, strain rgp1, stronger effect = lower value 1.05 | locus YDR150W, strain NUM1, stronger effect = lower value 0.995 | locus YDR159W, strain sac3, stronger effect = lower value 1.01 | locus YDR162C, strain NBP2, stronger effect = lower value 1.02 | locus YDR195W, strain ref2 1.02 | locus YDR297W, strain sur2, stronger effect = lower value 1.01 | locus YDR318W, strain mcm21, stronger effect = lower value 1.01 | locus YDR334W, strain swr1, stronger effect = lower value 1.02 | locus YDR335W, strain msn5, stronger effect = lower value 1.04 | locus YDR388W, stronger effect = lower value 1 | locus YDR392W, strain spt3, stronger effect = lower value 1.03 | locus YDR502C, strain sam2, stronger effect = lower value 1.04 | locus YEL003W, strain gim4, stronger effect = lower value 1.03 | locus YEL037C, strain rad23, stronger effect = lower value 1.02 | locus YEL061C, strain CIN8 (second series), stronger effect = lower value 1.02 | locus YEL061C, strain CIN8, stronger effect = lower value 1 | locus YER015W, strain faa2, stronger effect = lower value 1 | locus YER016W, strain bim1, stronger effect = lower value 1.02 | locus YER110C, stronger effect = lower value 1.01 | locus YER111C, strain swi4, stronger effect = lower value 1.01 | locus YER155C, strain BEM2 (second series), stronger effect = lower value 1.04 | locus YER155C, strain BEM2, stronger effect = lower value 0.999 | locus YER167W, strain BCK2, stronger effect = lower value 1 | locus YFR010W, strain ubp6, stronger effect = lower value 1.02 | locus YGL078C, strain dbp3, stronger effect = lower value 1.03 | locus YGL086W, strain mad1, stronger effect = lower value 1.01 | locus YGL167C, strain pmr1, stronger effect = lower value 1.01 | locus YGL173C, strain kem1, stronger effect = lower value 1.02 | locus YGL227W, strain vid30, stronger effect = lower value 1.01 | locus YGL240W, strain doc1, stronger effect = lower value 0.977 | locus YGL248W, strain PDE1, stronger effect = lower value 1.03 | locus YGL253W, strain hxk2, stronger effect = lower value 1.02 | locus YGR135W, strain pre9, stronger effect = lower value 1.02 | locus YGR252W, strain gcn5, stronger effect = lower value 0.973 | locus YHR013C, strain ard1, stronger effect = lower value 1.01 | locus YHR027C, strain rpn1, stronger effect = lower value 1.01 | locus YHR030C, strain SLT2, stronger effect = lower value 0.997 and 0.992 | locus YHR079C, strain IRE1 (second series), stronger effect = lower value 1.01 | locus YHR079C, strain IRE1, stronger effect = lower value 0.996 | locus YHR094C, strain hxt1, stronger effect = lower value 1.01 | locus YHR129C, strain ARP1, stronger effect = lower value 1.01 | locus YHR142W, strain chs7, stronger effect = lower value 1.02 | locus YHR200W, strain rpn10, stronger effect = lower value 1.02 | locus YIL066C, strain RNR3, stronger effect = lower value 1.02 | locus YIL073C, strain SPO22, stronger effect = lower value 1.13 | locus YIL125W, strain kgd1, stronger effect = lower value 1.02 | locus YIR030C, strain dcg1, stronger effect = lower value 1.01 | locus YJL092W, strain hpr5, stronger effect = lower value 1.01 | locus YJL095W, strain BCK1 (second series), stronger effect = lower value 1.01 | locus YJL095W, strain BCK1, stronger effect = lower value 1.01 and 1 | locus YJL115W, strain asf1, stronger effect = lower value 1.01 | locus YJL129C, strain trk1, stronger effect = lower value 1.05 | locus YJL134W, strain LCB3, stronger effect = lower value 1 | locus YJL154C, strain vps35, stronger effect = lower value 1.01 | locus YJL164C, strain tpk1, stronger effect = lower value 1.03 | locus YJL166W, strain qcr8, stronger effect = lower value 1 | locus YJL168C, strain set2, stronger effect = lower value 1.01 | locus YJL187C, strain SWE1 (second series), stronger effect = lower value 1.01 | locus YJL187C, strain SWE1, stronger effect = lower value 1.01 | locus YJR043C, strain POL32, stronger effect = lower value 1.02 | locus YJR066W, strain TOR1, stronger effect = lower value 0.906 | locus YJR075W, strain HOC1, stronger effect = lower value 1 | locus YKL068W, stronger effect = lower value 1.01 | locus YKL085W, strain MDH1 (second series), stronger effect = lower value 1.02 | locus YKL085W, strain MDH1, stronger effect = lower value 1.02 | locus YKL160W, strain elf1, stronger effect = lower value 1.01 | locus YKL190W, strain CNB1, stronger effect = lower value 0.998 | locus YKR001C, strain vps1, stronger effect = lower value 1.02 | locus YKR026C, strain gcn3, stronger effect = lower value 0.995 | locus YKR091W, strain srl3, stronger effect = lower value 1.01 | locus YLL001W, strain dnm1, stronger effect = lower value 1.01 | locus YLL026W, stronger effect = lower value 1.01 | locus YLL041C, strain sdh2, stronger effect = lower value 1.01 | locus YLR027C, strain aat2, stronger effect = lower value 1.01 | locus YLR039C, strain RIC1, stronger effect = lower value 1.02 | locus YLR058C, strain SHM2, stronger effect = lower value 1.01 | locus YLR102C, strain apc9, stronger effect = lower value 1.01 | locus YLR113W, strain HOG1, stronger effect = lower value 0.975 | locus YLR221C, strain rsa3, stronger effect = lower value 1.01 | locus YLR258W, strain gsy2, stronger effect = lower value 1.02 | locus YLR262C, strain YPT6 (second series), stronger effect = lower value 1.01 | locus YLR262C, strain YPT6, stronger effect = lower value 1.05 | locus YLR268W, strain sec22, stronger effect = lower value 1.02 | locus YLR320W, strain mms22, stronger effect = lower value 1.02 | locus YLR330W, strain CHS5, stronger effect = lower value 1 | locus YLR342W, strain FKS1 (second series), stronger effect = lower value 1 | locus YLR342W, strain FKS1, stronger effect = lower value 1.02 | locus YLR357W, strain rsc2, stronger effect = lower value 1.02 | locus YLR370C, strain arc18, stronger effect = lower value 1.02 | locus YLR371W, strain rom2, stronger effect = lower value 1.01 | locus YLR384C, strain iki3, stronger effect = lower value 1.03 | locus YLR418C, strain cdc73, stronger effect = lower value 1.02 | locus YML016C, strain PPZ1, stronger effect = lower value 1.01 | locus YML032C, strain rad52, stronger effect = lower value 1 | locus YML120C, strain ndi1, stronger effect = lower value 0.97 | locus YML124C, strain tub3, stronger effect = lower value 1.01 | locus YMR058W, strain fet3, stronger effect = lower value 1.01 | locus YMR078C, strain ctf18, stronger effect = lower value 1.03 | locus YMR125W, strain sto1, stronger effect = lower value 1.04 | locus YMR129W, stronger effect = lower value 1.02 | locus YMR205C, strain PFK2, stronger effect = lower value 1.01 | locus YMR223W, strain ubp8, stronger effect = lower value 1.02 | locus YMR231W, strain pep5, stronger effect = lower value 1.02 | locus YMR307W, strain GAS1, stronger effect = lower value 1.01 | locus YNL067W, strain RPL9B, stronger effect = lower value 1.01 | locus YNL071W, strain lat1, stronger effect = lower value 1.03 | locus YNL183C, strain NPR1, stronger effect = lower value 0.92 | locus YNL209W, strain ssb2, stronger effect = lower value 1.03 | locus YNL233W, strain BNI4, stronger effect = lower value 1.01 | locus YNL248C, strain rpa49, stronger effect = lower value 1.04 | locus YNL250W, strain rad50, stronger effect = lower value 1.03 | locus YNL271C, strain bni1, stronger effect = lower value 1.03 | locus YNL298W, strain CLA4, stronger effect = lower value 1.03 | locus YNL307C, strain MCK1, stronger effect = lower value 1.03 | locus YNL322C, strain KRE1 (second series), stronger effect = lower value 1.02 | locus YNR049C, strain mso1, stronger effect = lower value 1.01 | locus YNR052C, strain pop2, stronger effect = lower value 1.01 | locus YOL006C, strain TOP1, stronger effect = lower value 1.19 | locus YOL012C, strain htz1 0.903 | locus YOL147C, strain pex11, stronger effect = lower value 1.02 | locus YOR001W, strain rrp6, stronger effect = lower value 1.02 | locus YOR061W, strain CKA2, stronger effect = lower value 1.01 | locus YOR069W, strain VPS5, stronger effect = lower value 1.01 | locus YOR070C, strain gyp1, stronger effect = lower value 1.01 | locus YOR080W, strain dia2, stronger effect = lower value 1.02 | locus YOR083W, strain WHI5, stronger effect = lower value 1.01 | locus YOR106W, strain vam3, stronger effect = lower value 0.998 | locus YOR136W, strain idh2, stronger effect = lower value 1.02 | locus YOR144C, strain elg1, stronger effect = lower value 1.01 | locus YOR184W, strain ser1, stronger effect = lower value 1.02 | locus YOR231W, strain MKK1, stronger effect = lower value 1.01 | locus YOR265W, strain rbl2, stronger effect = lower value 1.01 | locus YOR270C, strain vph1, stronger effect = lower value 1.05 | locus YOR290C, strain snf2, stronger effect = lower value 0.988 | locus YOR316C, strain cot1, stronger effect = lower value 1.01 | locus YPL051W, strain arl3, stronger effect = lower value 1.02 | locus YPL078C, strain atp4, stronger effect = lower value 1.03 | locus YPL106C, strain sse1, stronger effect = lower value 1.01 | locus YPL240C, strain hsp82, stronger effect = lower value 1.02 | locus YPL241C, strain CIN2, stronger effect = lower value 1 | locus YPL256C, strain CLN2, stronger effect = lower value 0.985 | locus YPR119W, strain clb2, stronger effect = lower value 1.01 | locus YPR141C, strain kar3, stronger effect = lower value 1.01 | locus YPR163C, strain tif3, stronger effect = lower value 1.03 | locus YPR167C, strain met16, stronger effect = lower value 1.03 | strain wtn01, stronger effect = lower value 1.02
